uPA surface inh = qHTS for Inhibitors of Cell Surface uPA Generation; Potency, µM (highest dose often 38.3 µM), for the others: top-dose activity change, negative = inhibition, usual class: inhibitors; cell surface uPA generation assay, qHTS; 0.31% of 330,000 active; active = well fitted inhibition curve with a large enough effect; inconclusive = small, poorly fitted or top-dose-only effect; inactive = no such curve, though single readings can be large or run the other way; tested in mouse RAW 264.7 cells; also: potency is read from the fitted curve at half-maximal effect; nearly all actives have a fitted effect of over 55% in size
HT1080 IDH1KD tx = qHTS for induction of synthetic lethality in tumor cells producing 2HG: qHTS for the HT-1080-IDH1KD cell line. HT-1080 IDH1 knockdown viability, ATP luminescence, 48 h. Potency, µM (titrated, usually from 46.1 µM), without a hit: top-dose activity, negative = toxicity, most hits filed as cytotoxic. 2% of 360,000 active. AID 686971, 2013;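 also: potency is read from the fitted curve at half-maximal effect; 0% = DMSO wells and -100% = cell-free medium wells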
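HT-1080-IDH1KD cells (IDH1 knocked down), 750/well in RPMI with 5% FBS, treated with compound 48 h at 37 degrees C. Viability by CellTiter-Glo luminescence, normalised to DMSO and no-cell wells; concentration-response curves classed.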
IL1B secr inh = qHTS for Inhibitors of Inflammasome Signaling: IL-1-beta AlphaLISA Primary Screen; THP-1 LPS/ATP IL-1B secretion, AlphaLISA, 16 h; active compounds read low; activity change, % at 57.5 µM; 4.7% of 360,000 active; AID 743279, 2014; in the data active = activity change below about -50%; inconclusive = mostly about -30% to -49%
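THP-1 cells pretreated 1 hr with compounds (up to 57.5 uM final), then stimulated with LPS (250 ng/mL final) plus ATP (1.25 mM final); secreted IL-1B measured by AlphaLISA after 16 hr, decreased signal indicating inhibition.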
DT40 TDP1 no CPT = qHTS for Inhibitors of human tyrosyl-DNA phosphodiesterase 1 (TDP1): qHTS in cells in absence of CPT; Potency, µM (titrated, usually from 46.2 µM), for the others: at the top dose activity change, negative = growth inhibition, usual class: inhibitors; 15% of 420,000 active; DT40 Tdp1-/- hTDP1 cells, no CPT, ATP luminescence, 48 h; also: potency is read from the fitted curve at half-maximal effect; nearly all actives have a fitted effect of over 55% in size
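Compound effects on proliferation are scored in DT40 Tdp1-/-;hTDP1 cells in the absence of CPT. ATP levels (CellTiter-Glo luminescence) are recorded after a ≥48 hr, 37 °C incubation.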
TDP1 cell CPT = qHTS for Inhibitors of human tyrosyl-DNA phosphodiesterase 1 (TDP1): qHTS in cells in presence of CPT; chicken DT40 Tdp1-/-;hTDP1 cells + 20 nM CPT, ATP luminescence, 48 h; AID 686979, 2013; Potency, µM (top dose mostly 46.2 µM), for inactives: top-dose activity change, negative = growth inhibition, usual class: inhibitors; 12% of 420,000 active; also: potency is read from the fitted curve at half-maximal effect; nearly all actives have a fitted effect of over 55% in size
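Chicken DT40 Tdp1-/- cells complemented with human TDP1, 400 cells/well, exposed to compounds plus 20 nM camptothecin for at least 48 h at 37 C; viability read as ATP content by CellTiter-Glo luminescence.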
HT1080-NT tox = qHTS for induction of synthetic lethality in tumor cells producing 2HG: qHTS for the HT-1080-NT fibrosarcoma cell line. HT-1080-NT fibrosarcoma viability, CellTiter-Glo ATP luminescence, 48 h. AID 686970, 2013. 1.6% of 360,000 active. Potency, µM (series often up to 46.1 µM), for inactives: top-dose activity, negative = less viability, usual class: cytotoxic;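 also: NT is the 2HG producing partner of a matched IDH1 knockdown line; potency is read from the fitted curve at half-maximal effect; 0% = DMSO-treated cells and -100% = media-only wells without cells; nearly all actives have a fitted effect of over 55% in size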
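A 48-hour cytotoxicity screen used HT-1080-NT cells plated 2 hours before compound delivery. ATP-based CellTiter-Glo luminescence measured viability, normalized to DMSO and no-cell controls.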
* = called active by the depositor; ? = inconclusive; / = no result given; [ ] = dose if it differs, or a comment. This is a sample that favours compounds with a hit; in the whole collection about 19% have one here. Unless noted, calls follow the shape of the dose curve; as a rule, active = well fitted curve in the direction sought with a large enough effect; inconclusive = small, poorly fitted or top-dose-only effect, or another doubt; inactive = no such curve, though single readings can be large; an effect the other way counts as inactive or inconclusive. Unless noted, % is scaled to controls: 0 for no effect and ±100 for the full control effect.

SMILES	uPA surface inh	HT1080 IDH1KD tx	IL1B secr inh	DT40 TDP1 no CPT	TDP1 cell CPT	HT1080-NT tox
CN(C)CC1CCC/C(=C\c2ccc(OC(=O)/C=C/c3ccccc3)cc2)C1=O (centres undefined)	-3%	-17%	-111*	1.8µM*	1.3µM*	-4%
COc1ccc(-n2nc(C(=O)NCC(=O)N3CCCC3)c3ccccc3c2=O)cc1Cl	0%	-2%	-9	?	-16%	17%
CC1CCC2(CC1)NC(=O)N(CC(=O)N1CCN(S(=O)(=O)c3ccc4c(c3)CCC4)CC1)C2=O (centres undefined)	-4%	1%	-7	?	?	-4%
O=C(Nc1cccc(-c2cccc(F)c2)c1)C1CCN(Cc2ccc(CO)o2)CC1	-16%	?	-13	?	?	?
COc1ccccc1NS(=O)(=O)c1cc(NC(=O)C2CCCO2)ccc1C (centres undefined)	3%	-11%	20	-12%	-8%	-2%
COc1ccccc1CNC(=O)Cn1nc(C)n2cccc2c1=O	/	/	/	-7%	-17%	/
Cc1ccc(Cl)cc1N1CCN(C(=O)Cn2nc(C)n3c(cc4sccc43)c2=O)CC1	/	/	/	21µM*	18µM*	/
COCc1nnc(NC(C)=O)s1	4%	0%	-1	-14%	3%	0%
Cc1cc(C)c(C(=O)COC(=O)C2CCN(c3ccc(C(F)(F)F)cn3)CC2)cc1C	-7%	0%	19	?	?	12%
CC(=O)Nc1sc(NC(=O)c2ccco2)nc1-c1cccs1	-7%	5%	-5	-22%	2%	5%
COc1cc(C(=O)NNC(=S)NC(=O)c2ccc3c(c2)OCO3)cc(OC)c1OC	1%	?	104	?	21µM*	?
CCOC(=O)c1ccccc1S(=O)(=O)N1CCN(c2nc(-c3cccs3)nc3ccccc23)CC1	/	23%	/	11µM*	11µM*	15%
CN(C(=O)CN1C(=O)S/C(=C\c2ccccc2Cl)C1=O)C1CCS(=O)(=O)C1 (centres undefined)	0%	23%	-8	19%	-22%	?
Cc1ccc(N(CC(=O)NC2CCCC2)C(=O)CCC(=O)Nc2nccs2)c(C)c1	-7%	-14%	-54*	?	-7%	-11%
COc1ccc(C2NCCc3c2[nH]c2ccccc32)cc1CN1CCc2cc(OC)c(OC)cc2C1C (centres undefined)	-6%	?	0	18µM*	?	18µM*
Cc1ccc2c(c1)N(C(=O)CCC(=O)Nc1ccc(F)cc1F)CC(C)O2 (centres undefined)	/	/	/	7.3µM*	5.2µM*	/
C=CCn1c(N)c(C(=O)OC(C)CC)c2nc3ccccc3nc21 (centres undefined)	8%	-3%	?	?	-25%	-4%
CN(C)c1ccnc2sc3c(SCc4ccc(Cl)cc4)ncnc3c12	3%	19%	25	13µM*	16µM*	17%
COc1ccc(Cc2nnc(SC)n2-c2ccc(F)cc2)cc1OC	/	22%	3	-11%	-30%	27%
O=C1OCCN1C(=O)[C@H]1[C@H](c2ccccc2)C(c2ccc(F)cc2)=NN1c1ccc(Br)cc1	1%	-19%	-16	?	?	-7%
COc1ccc(CNC(=O)CNC(=O)c2ccc(C(C)(C)C)cc2)cc1OC	24%	0%	14	-24%	-13%	-3%
CC1=C(/C=N/Nc2ccc([N+](=O)[O-])cc2[N+](=O)[O-])C(C)(C)CCC1	6%	-9%	11	18µM*	?	0%
COc1ccc(Cl)cc1NC(=O)c1cc(-c2ccc3c(c2)OCO3)on1	/	/	/	-6%	-4%	/
CCn1c(CNC(=O)c2ccc(OC)cc2)nnc1SCC(=O)Nc1cc(C)ccc1C	/	/	/	-15%	-18%	/
CCCCN(CC)C(=O)CSc1nc2n[nH]c(C)c2c(=N)n1-c1ccc(CC)cc1	/	/	/	5.2µM*	10µM*	/
SMILES	uPA surface inh	HT1080 IDH1KD tx	IL1B secr inh	DT40 TDP1 no CPT	TDP1 cell CPT	HT1080-NT tox
COc1cc(/C=C/C(=O)c2ccc(O)cc2)ccc1OCC#N	-3%	16%	?	10µM*	8.2µM*	24%
O=C(Nc1ccc(Cl)cc1)c1cc(S(=O)(=O)N2CCCc3ccccc32)ccc1F	/	/	/	15µM*	16µM*	/
C=CCc1cccc(/C=C/c2cc(=O)c3ccccc3[nH]2)c1O	-9%	-13%	-17	7.3µM*	7.3µM*	-6%
CCOC(=O)N1CCN(S(=O)(=O)/C=C/c2ccccc2)CC1	5%	-14%	-21	-12%	-26%	-2%
O=C(NCCN1CCOCC1)c1cccc(S(=O)(=O)N2CCCCC2)c1	2%	1%	2	2%	-1%	-4%
Cc1cc(Br)ccc1NC(=O)c1cn(C2CCCC2)c(=O)c2c1c1ccccc1n2C	/	/	/	?	-27%	/
Cc1ccc(NC(=O)CSCc2cnn(-c3ccccc3)c2-n2cccc2)c(C)c1	/	/	/	16µM*	?	/
Cc1nn(C)c(C(=O)Nc2ccc(S(=O)(=O)NC34CC5CC(CC(C5)C3)C4)cc2)c1Br	6%	?	-1	23µM*	21µM*	?
COc1ccc(/C=N/NC(=O)c2nnn(-c3nonc3N)c2-c2cccc(OC)c2)cc1	-2%	-1%	-5	12%	-4%	13%
CCCCCC1=C(C(=O)OC)C(C(=O)OCC)N(S(=O)(=O)C(F)(F)F)c2ccccc21 (centres undefined)	6%	4%	13	21µM*	?	10%
O=C(c1ccc2c(c1)CCN2S(=O)(=O)c1ccccc1)N1CCN(c2ccc(F)cc2)CC1	12%	-14%	-20	15µM*	23µM*	-18%
COc1cccc(CN2CCN(C(=O)c3cccc4ccccc34)CC2)c1OC	-2%	-1%	-77*	?	-26%	-5%
CCc1ccccc1Nc1nn2c(=O)c3ccc(C(=O)NCc4ccc(C)cc4)cc3nc2s1	/	/	/	8.2µM*	?	/
CC(=O)c1c(C)[nH]c(C(=O)Nc2nc(-c3ccc(Cl)cc3)cs2)c1C	4%	13%	6	?	21µM*	7%
